Measured values published in PubChem BioAssay (NCATS).
Results filed as inconclusive are left out. Calls of active or inactive are those of the source. Unless noted, the call rests on the fitted dose curve; in most records, active means well fitted curve in the direction sought with a large enough effect; inconclusive means small, poorly fitted or top-dose-only effect, or another doubt; inactive means no such curve, though single readings can be large; an effect the other way counts as inactive or inconclusive.

Tests used:
[1] = Cellular Toxicity (caspase-3) Renal Proximal Tubule (AID 667);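 further: cells exposed to compound for 16 hours at 37 °C before detection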
Method in brief: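 Freshly isolated primary rat kidney proximal tubule cells, 1000/well, treated 16 hr at 37 °C, then Caspase-Glo 3/7 luminescence after 1 hr. Normalized to DMSO and 10 uM staurosporine; AC50 from Hill fit.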

[2] = Cell Viability - LYMP2-001 (AID 921); further: series mostly up to about 92 µM; nearly all actives have a fitted effect of over 70% in size
Method in brief: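 Human lymphoblastoid LYMP2-001 cells, 2500 per well, in complete medium, treated 24 h at 37 C. Viability from cellular ATP by CellTiter-Glo luminescence; AC50 from Hill-equation fits of qHTS concentration-response.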

[3] = MultiTox-Fluor Cytotoxicity Assay - LYMP1-001 - Dead Cells (AID 946)
Method in brief: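 AC50 from Hill fit of concentration-response; data normalized to DMSO (basal) and 15 uM tetraoctylammonium bromide (100%). LYMP1-001 lymphoblastoid cells, 2500/well, 16 hr compound at 37 C; dead-cell protease fluorescence, Ex/Em 485/520.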

[4] = Cell Viability - LYMP1-002 - Assay at 16 hr (AID 948)
Method in brief: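 LYMP1-002 human lymphoblastoid cells, 2500/well, were treated with compounds for 16 hr at 37 C in complete medium. Viability was read as intracellular ATP by CellTiter-Glo luminescence, and AC50 was derived from a Hill fit to concentration-response data.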

[5] = MultiTox-Fluor Cytotoxicity Assay - LYMP1-002 - Live Cells (AID 955)
Method in brief: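 Read-out is live-cell protease activity (cell-permeant GF-AFC substrate, fluorescence Ex/Em=405/510), where a decrease indicates acute toxicity. Human lymphoblastoid cells were treated 16 hours at 37 C in a concentration series, and AC50 values came from standard Hill modelling.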

[6] = MultiTox-Fluor Cytotoxicity Assay - LYMP1-003 - Dead Cells (AID 961); further: nearly all actives have a fitted effect of over 70% in size
Method in brief: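 Human lymphoblastoid LYMP1-003 cells (2500/well) were treated with compounds for 16 hr at 37 C in complete medium. Dead-cell protease release was read by bis-AAF-R110 fluorescence (Ex/Em 485/520). AC50 came from Hill fits, normalized to DMSO and 15 uM tetraoctylammonium bromide.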

[7] = MultiTox-Fluor Cytotoxicity Assay - LYMP1-003 - Live Cells (AID 962);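 further: cytotoxic hits lower the live-cell protease signal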
Method in brief: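 qHTS, 1536-well; 2500 cells/well LYMP1-003; 5 hr 37 C settle; cpd 16 hr 37 C; MultiTox-Fluor reagent 60 min RT; live-cell protease fluor. 405/510; Hill-fit AC50; tetraoctylammonium bromide pos. ctrl.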

[8] = Cell Viability - LYMP1-003 - Assay at 24 hr (AID 963)
Method in brief: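 Cells seeded at 2500/well, 5 hr at 37 C; compounds added; 24 hr at 37 C; CellTiter-Glo added, 30 min room temperature; luminescence read. Decrease in ATP taken as cytotoxicity, AC50 from Hill modelling.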

[9] = Cell Viability - LYMP1-003 - Assay at 40 hr (AID 964); further: series mostly up to about 92 µM; nearly all actives have a fitted effect of over 60% in size
Method in brief: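 Cells were seeded at 2500 per well and incubated 5 hr at 37 C. Compounds were added across a concentration series and left 40 hr at 37 C. CellTiter-Glo was added for 30 min at room temperature before luminescence reading.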

[10] = Cell Viability - LYMP2-003 (AID 965);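 further: cells exposed to compounds for 24 h before reading; nearly all actives have a fitted effect of over 50% in size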
Method in brief: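 Human lymphoblastoid LYMP2-003 cells, 2500/well, exposed to compounds for 24 h at 37 C in complete medium. Viability read as intracellular ATP by CellTiter-Glo luminescence; AC50 from Hill-equation fits of qHTS concentration-response data.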

[11] = Cell Viability - LYMP2-011 (AID 969); further: nearly all actives have a fitted effect of over 60% in size
Method in brief: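 2500 cells/well, 5 hr 37 C; compound added, 24 hr 37 C; CellTiter-Glo 30 min RT; luminescence. qHTS concentration-response, Hill-equation AC50. Tetraoctylammonium bromide positive control.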

[12] = Cell Viability - LYMP2-013 (AID 970); further: series mostly up to about 92 µM; nearly all actives have a fitted effect of over 55% in size
Method in brief: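 qHTS; 2500 lymphoblastoid cells/well; 5 hr 37 C settle; cpd 24 hr 37 C; CellTiter-Glo, 30 min RT; luminescence. AC50 = Hill fit.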

[13] = Cell Viability - LYMP2-017 (AID 972); further: series mostly up to about 92 µM; nearly all actives have a fitted effect of over 55% in size
Method in brief: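 2500 cells/well, 5 h 37 C; cpd 24 h 37 C in complete medium; CellTiter-Glo, 30 min RT; luminescence (ATP). AC50 via Hill fit, qHTS.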

[14] = Cell Viability - LYMP2-019 (AID 973); further: nearly all actives have a fitted effect of over 55% in size
Method in brief: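 Luminescent ATP read-out (CellTiter-Glo, 30 min room temperature) served as the viability measure after 24 hr treatment of lymphoblastoid cells at 37 C. Concentration-response data were fitted to the Hill equation for AC50.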

[15] = Cell Viability - LYMP2-021 (AID 974);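 further: compound exposure lasts 24 hours at 37 °C; nearly all actives have a fitted effect of over 55% in size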
Method in brief: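 Plate 2500 lymphoblastoid cells per well and incubate 5 hr at 37 C. Add compounds over a concentration range and incubate 24 hr at 37 C. Add CellTiter-Glo, wait 30 min at room temperature, read luminescence.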

[16] = Cell Viability - LYMP2-023 (AID 975)
Method in brief: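 2500 cells/well, 5 hr 37 C; cpd 24 hr 37 C; CellTiter-Glo, 30 min RT; luminescence. qHTS conc-response, Hill fit -> AC50. Pos ctrl tetraoctylammonium bromide.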

[17] = Cell Viability - LYMP2-002 (AID 977);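 further: series mostly up to about 92 µM; compound exposure lasted 24 h at 37 °C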
Method in brief: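 Human lymphoblastoid LYMP2-002 cells, 2500 per well, exposed to compounds for 24 h at 37 C in complete medium; viability read as intracellular ATP by CellTiter-Glo luminescence, AC50 from Hill fits.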

[18] = Cell Viability - LYMP2-006 (AID 978); further: series mostly up to about 92 µM; nearly all actives have a fitted effect of over 60% in size
Method in brief: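 Human lymphoblastoid cells (LYMP2-006), 2500/well in complete medium, were treated with compound for 24 hr at 37 C. Cellular ATP was read by CellTiter-Glo luminescence after 30 min, and AC50 values came from Hill-equation fits of concentration-response data.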

[19] = qHTS assay for small molecule agonists of the antioxidant response element (ARE) signaling pathway measured by Nrf2-dependant transcriptional activity (AID 720636; active means well fitted curve in the direction sought with a large enough effect in the repeat runs; an effect the other way counts as inactive or inconclusive;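 further: HepG2 cells with an ARE-driven luciferase reporter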)
Method in brief: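 ONE-Glo luminescence, read 30 min after reagent addition at room temperature, reflected ARE reporter activity in HepG2 cells that had been incubated with compound for 16 hr at 37 C in 1% dialyzed FBS.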

[20] = qHTS assay for small molecule antagonists of the retinoid-related orphan receptor gamma (ROR-gamma) signaling pathway - cell viability counter screen (AID 720652; active means well fitted curve in the direction sought with a large enough effect in the repeat runs; an effect the other way counts as inactive or inconclusive;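 further: series mostly up to about 92 µM; compound exposure lasted 16 hr before ATP read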)
Method in brief: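 Luminescence from CellTiter-Glo after 30 min at room temperature reported cellular ATP as the cytotoxicity measure. Cells were the CHO reporter line with doxycycline-induced ROR-gamma expression, exposed to compound for 16 hr at 37 C.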

Measured: Potency

O=C1CCc2ccccc2O1
inactive: all assays above

c1ccc2scnc2c1
inactive: all assays above

Cc1cccc(O)c1
inactive: [19]

O=S(=O)(O)c1ccccc1
inactive: all assays above

O[C@@H]([C@H](O)[C@@H](O)CBr)[C@@H](O)CBr
inactive: all assays above

CC1(C)S[C@@H]2[C@H](NC(=O)COc3ccccc3)C(=O)N2[C@H]1C(=O)O
inactive: [19]

O=C(O)c1ccccc1C(c1ccc(O)cc1)c1ccc(O)cc1
inactive: all assays above

CCO[Si](CCCN)(OCC)OCC
inactive: all assays above

COC(=O)c1ccc(C)cc1
inactive: all assays above

CC1=CC(C)(C)Nc2ccccc21
inactive: all assays above

CCCCOCCO
inactive: all assays above

COC(=O)c1ccc(C=O)cc1
inactive: all assays above

Clc1cc(Cl)c(Cl)c(Cl)c1Cl
inactive: all assays above

C/C=C\c1ccc(OC)cc1
inactive: all assays above

COC(=O)CCCCC(=O)OC
inactive: all assays above

Cc1ccccc1C
inactive: all assays above

COc1c2ccoc2cc2oc(=O)ccc12
inactive: all assays above
